Pf growth 96h: P. falciparum growth inhibition at 96 hours; P. falciparum luciferase reporter growth, 96 h; Potency, µM (doses to about 28.7 µM), for inactives: top-dose activity change, negative = inhibition, actives largely listed as inhibitors; 320,000 tested, 6.9% active; also: potency is read from the fitted curve at half-maximal effect
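Cell-based qHTS: luciferase-tagged P. falciparum in erythrocytes (2% hematocrit, 0.05% parasitemia final) incubated with compounds for 96 hours, 37 C, 5% CO2; luciferase detection reagent then added and luminescence measured.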
Pf growth 48h: P. falciparum growth inhibition at 48 hours (one generation); Potency, µM (titrated, usually from 28.7 µM), for inactives: at the top dose activity change, negative = inhibition, most hits filed as inhibitors; 310,000 tested, 5.9% active; P. falciparum luciferase growth in erythrocytes, 48 h; also: potency is read from the fitted curve at half-maximal effect
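First compound was added to culture medium, then infected red cells at 0.1% parasitemia and 2% hematocrit (final). After incubation at 37 C under 5% CO2, luciferase detection reagent was dispensed and light output recorded.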
HCV inh: inhibitors of hepatitis C virus infection; AID 651820; Huh7.5.1 HCVcc-Cre infection, luciferase reporter, 44 h; Potency, µM (titrated, usually from 41.8 µM), for the others: at the highest dose activity change, negative = inhibition, most hits filed as inhibitors; 340,000 tested, 3.4% active; also: potency is read from the fitted curve at half-maximal effect
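Whole-lifecycle infectious HCVcc-Cre system; cells 1,000/well, compound then virus (~0.5 moi) added 4 h after plating, 44 h culture. Luciferase read 15 sec following 15 min substrate incubation, room temp.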
HCMV antiviral: inhibitors of human cytomegalovirus; 410,000 tested, 4.5% active; HFF cells, HCMV-luciferase reporter, 72 h; hits give low values; activity change, negative = inhibition, % at 57.5 µM; in the data active = activity change below about -60%; inconclusive = no clear call, values can overlap the other calls; inactive = above about -39%
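Luciferase read-out from HCMV-luciferase-infected HFFs (MOI 1 PFU/cell) 72 h post infection at 37C; compounds added after 16 h cell attachment; activity normalized between buffer-only basal and Salinomycin (10uM) inhibitor controls.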
* marks the source's active call; other numbers are inactive results. Only some compounds are listed: those with a hit (about 13% of all), similar ones and a draw of the others. Unless noted, calls follow the shape of the dose curve; as a rule, active = well fitted inhibition curve with a large enough effect; inconclusive = small, poorly fitted or top-dose-only effect, or another doubt; inactive = no such curve, though single readings can be large or run the other way. % is scaled to controls: 0 for no effect and ±100 for the full control effect.

COC(=O)c1ccc2c(=O)n(CCCCCC(=O)O)c(=S)[nH]c2c1 was read as Pf growth 96h inconclusive, Pf growth 48h inconclusive, HCV inh 13.2% and HCMV antiviral -62.6*.
For CCOc1ccc(NS(=O)(=O)c2ccc(C(=O)N(C)Cc3cccc(OC)c3OC)cc2)cc1 the results were Pf growth 96h inconclusive, Pf growth 48h -12.9%, HCV inh 12.6µM* and HCMV antiviral -31.0.
For Cc1ccc(C(=O)CSc2ncnc3sc4c(c23)CCC(C)C4)cc1 (configuration not stated) the results were Pf growth 96h 87.7%, Pf growth 48h -0.9%, HCV inh inconclusive and HCMV antiviral -99.4*.
For c1ccc2c(CN3CCN(C4CCCCC4)CC3)c[nH]c2c1 the results were Pf growth 96h 11.7µM*, Pf growth 48h 6.57µM*, HCV inh -23.5% and HCMV antiviral 20.7.
`COc1ccc(-n2c(SCC(N)=O)nc3sc4c(c3c2=O)CCN(C)C4)cc1` gave Pf growth 96h 2.08µM*, Pf growth 48h inconclusive, HCV inh -3.6% and HCMV antiviral -7.9.
CCCCNC(=O)CN1CCN(c2ncc(NC(=O)c3ccc(Cl)cc3)cc2C(=O)O)CC1 was read as HCMV antiviral 10.8.
`COCCNC(=O)CCC(=O)N1Cc2cccc(OC)c2Oc2ncccc21` gave HCMV antiviral 15.7.
For CCc1ccc(OCC(=O)NC2CCCCC2)c(Br)c1 the results were Pf growth 96h 11.7µM*, Pf growth 48h 1.4%, HCV inh inconclusive and HCMV antiviral 148.7.
For CCCSc1nnc(-c2cccc(S(=O)(=O)N(C)C)c2)n1-c1cc(OC)ccc1OC the results were Pf growth 96h inconclusive, Pf growth 48h inconclusive, HCV inh -10.5% and HCMV antiviral -61.6*.
For Cc1cccc(N(C)C(=O)CCNS(=O)(=O)c2ccc3c(c2)CCN3C(=O)C2CC2)c1 the results were HCMV antiviral -8.4.
Screening Cc1ccc(O)c(NC(=O)c2cc3nc4c(c(C(F)(F)F)n3n2)CCc2ccccc2-4)c1 returned Pf growth 96h inconclusive, Pf growth 48h inconclusive, HCV inh 6.2% and HCMV antiviral 28.1.
COc1cc(OC)cc(-c2nnc(SCC(=O)N3CCC(C)CC3)o2)c1 was read as HCMV antiviral -13.8.
`CCOc1cc2c(cc1OCC)-n1cccc1C(c1ccc(C)cc1C)NC2` (configuration not stated) gave Pf growth 96h -11.4%, Pf growth 48h inconclusive, HCV inh inconclusive and HCMV antiviral inconclusive.
CC(C)C[C@H](NC(=O)[C@@H](O)[C@H](N)Cc1ccccc1)C(=O)O was read as Pf growth 96h 0.675µM*, Pf growth 48h 0.757µM* and HCMV antiviral inconclusive.
Cc1cc(/C=C2/SC(=S)N(c3cccc(C(F)(F)F)c3)C2=O)c(C)n1-c1cccnc1 was read as HCV inh 1.58µM*.
`Cc1ccc(CN(Cc2cc3cc4c(cc3[nH]c2=O)OCCO4)Cc2nnnn2Cc2ccco2)cc1` gave Pf growth 96h inconclusive, HCV inh inconclusive and HCMV antiviral -34.1.
COc1ccc(-c2nnc(SCC(=O)N3CCOCC3)o2)cc1OC was read as Pf growth 96h 11.7µM*, Pf growth 48h 11.3%, HCV inh -27.6% and HCMV antiviral 48.0.
For CN(CCc1ccccc1)Cc1c[nH]c2ccccc12 the results were Pf growth 96h inconclusive, Pf growth 48h inconclusive, HCV inh -0.3% and HCMV antiviral -98.6*.
Cc1cc(O)c(-c2cc(C(=O)Nc3cccnc3)[nH]n2)cc1C was read as Pf growth 96h 2.08µM*, Pf growth 48h 2.62µM*, HCV inh -4.0% and HCMV antiviral 50.7.
Screening Cc1ccc(NC(=O)CCCOc2ccccc2)cc1S(=O)(=O)N1CCOCC1 returned Pf growth 96h inconclusive, Pf growth 48h 10.4µM*, HCV inh inconclusive and HCMV antiviral -12.6.
CCC(C)c1ccc(NC(=O)C2CCN(c3ncccn3)CC2)cc1 (configuration not stated) was read as Pf growth 96h 16.5%, Pf growth 48h inconclusive, HCV inh inconclusive and HCMV antiviral -17.0.
`COc1cccc(OCc2nnc(-c3cccs3)o2)c1` gave Pf growth 96h 25.1%, Pf growth 48h 77.8% and HCMV antiviral -77.3*.
COc1ccc(-c2noc(-c3ccc(N4CCC(C)CC4)c([N+](=O)[O-])c3)n2)cc1OC was read as HCMV antiviral -7.5.
`O=C(CCc1ccccc1)OCC(=O)c1ccc([N+](=O)[O-])cc1` gave Pf growth 96h 11.7µM*, Pf growth 48h 20.7%, HCV inh 10.2% and HCMV antiviral inconclusive.
COc1cccc(NS(=O)(=O)c2cc3c4c(c2)C(C)C(=O)N4CCC3)c1 (configuration not stated) was read as HCMV antiviral -11.1.
`CCOc1ccccc1N(CC(=O)NC1CCCCC1)S(=O)(=O)c1ccc(C)cc1` gave Pf growth 96h 24.3%, Pf growth 48h 11.7µM*, HCV inh -13.4% and HCMV antiviral -77.5*.
Screening C=CCn1c(SCC(=O)NC(=O)NCCC)nnc1C1CCCCC1 returned Pf growth 96h inconclusive, Pf growth 48h inconclusive, HCV inh -0.3% and HCMV antiviral -21.0.
`Cc1ccc(NC(=O)Cn2c(=O)ccn(Cc3ccccc3)c2=O)cc1S(=O)(=O)N1CCOCC1` gave HCV inh 11.2µM* and HCMV antiviral 0.0.
For CC1=NCCN1CCNC(=O)Nc1cc(C)cc(C)c1 the results were Pf growth 96h 16.9%, Pf growth 48h 1.7%, HCV inh 0.6% and HCMV antiviral -24.1.
CC(C)CN(C(=O)COC(=O)c1nc(Cl)ccc1Cl)C1CCS(=O)(=O)C1 (configuration not stated) was read as Pf growth 96h -11.5%, Pf growth 48h 21.2%, HCV inh 26.2% and HCMV antiviral 7.5.
For CCOc1c(Cl)cc(CNCCc2c[nH]c3ccccc23)cc1OC the results were Pf growth 96h 2.2%, Pf growth 48h inconclusive, HCV inh 22.4µM* and HCMV antiviral 10.0.
For CC(=O)NC(Cc1ccc(N(CCCl)CCCl)cc1)C(=O)NC(CC(C)C)C(=O)O (configuration not stated) the results were Pf growth 96h 10.4µM*, Pf growth 48h 14.3%, HCV inh -22.1% and HCMV antiviral 15.1.
`CN(C)CCCCOc1ccc(Br)cc1Cl` gave Pf growth 96h 1.8%, Pf growth 48h inconclusive, HCV inh 10µM* and HCMV antiviral 14.2.
For COc1ccc(NS(=O)(=O)c2ccc(N3CCOCC3)c(NC(=O)c3ccc(F)cc3)c2)cc1 the results were Pf growth 96h inconclusive, Pf growth 48h -29.8%, HCV inh inconclusive and HCMV antiviral -33.4.
